Experimental data reported in PubChem BioAssay (Tox21).
Records with an inconclusive call do not appear. Calls of active or inactive are those of the source. Unless noted, the call rests on the fitted dose curve.

Columns and labels:
[1] = Nuclear factor erythroid 2-related factor 2/antioxidant responsive element (Nrf2/ARE) small molecule agonists: qHTS cell viability counter screen in human keratinocytes (AID 1919968; active means well fitted curve in the direction sought with a large enough effect in the repeat runs; an effect the other way counts as inactive or inconclusive; further: nearly all actives have a fitted effect of over 55% in size); conditions: KeratinoSens HaCaT ARE cells viability, CellTiter-Fluor, 24 h; series mostly up to 92.4 µM
Outline: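 Seed 1,500 KeratinoSens cells per well, then incubate 5 h at 37 C/5% CO2. Add compounds in DMSO and incubate 23 h. Add CellTiter-Fluor, wait 1 h and read fluorescence.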

[2] = target: Gonadotropin-releasing hormone receptor (Homo sapiens) (UniProt P30968); experiment: Human gonadotropin-releasing hormone receptor (GnRHR) small molecule agonists, calcium flux assay in GnRHR-HEK293 cells (AID 1920063); conditions: calcium flux fluorescence, agonist mode; series mostly up to 57.6 µM; further: nearly all actives have a fitted effect of over 35% in size
Outline: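 Cells: HEK293 stably expressing human GnRHR. Steps: overnight (18 h) culture, 1 h calcium dye loading at 37 C, compound addition, kinetic fluorescence read at 480/540 nm. Each compound tested at 15 concentrations in triplicate.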

[3] = target: KiSS-1 receptor (Homo sapiens) (UniProt Q969F8); experiment: Human kisspeptin (KISS1R) small molecule agonists, calcium flux assay in KISS1R-HEK293 cells (AID 1920064; active means well fitted curve in the direction sought with a large enough effect in the repeat runs; an effect the other way counts as inactive or inconclusive); conditions: KISS1R-HEK293, calcium flux fluorescence, agonist; series mostly up to 76.8 µM
Outline: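 Cells plated and incubated 18 h; dye added, 1 h at 37 C; compounds in DMSO pinned in; signal read at 480/540 nm every second for 3 min. Each compound tested at 15 concentrations in triplicate.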

[4] = G protein-coupled receptor (GPCR) small molecule agonists, calcium flux assay: HEK293 wild type cell line counter screen (AID 1920065); conditions: HEK293 WT calcium flux, fluorescence, agonist mode; series mostly up to 57.6 µM
Outline: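 Counter-screen of the Tox21 10K library for non-specific calcium release: dye-loaded cells received compounds in DMSO and were monitored by kinetic fluorescence (480/540 nm, 3 min). Fifteen concentrations, run in triplicate.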

[5] = p53 small molecule agonists, cell-based qHTS assay with human liver microsomes: qHTS cell viability counter screen (AID 1963579); conditions: p53RE-bla HCT-116 viability, ATP luminescence, 16 h, HLM; series mostly up to 66 µM; further: nearly all actives have a fitted effect of over 45% in size
Outline: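 Viability of p53RE-bla cells is measured as CellTiter-Glo luminescence following a 16 h, 37 C incubation with compound, liver microsomes from human donors and NADPH.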

[6] = p53 small molecule agonists, cell-based qHTS assay with rat liver microsomes: qHTS cell viability counter screen (AID 1963580); conditions: p53RE-bla HCT-116 + rat microsomes, ATP viability, 16 h; series mostly up to 66 µM; further: nearly all actives have a fitted effect of over 45% in size
Outline: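 Intracellular ATP, by CellTiter-Glo luminescence, defines viability. HCT-116 p53RE-bla cells, 4,000 per well, were compound-treated in the presence of rat liver microsomes and NADPH for 16 h at 37 C.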

[7] = p53 small molecule agonists, cell-based qHTS assay: qHTS cell viability counter screen (AID 1963581); conditions: p53RE-bla HCT-116 viability, ATP luminescence, 16 h; series mostly up to 66 µM; further: nearly all actives have a fitted effect of over 45% in size
Outline: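 Cells: HCT-116 with p53 response element-driven beta-lactamase. Treatment: 16 h, 37 C, compounds in DMSO. Read: CellTiter-Glo luminescence after 30 min RT.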

[8] = target: 5-hydroxytryptamine receptor 2A (Homo sapiens) (UniProt P28223); experiment: 5-hydroxytryptamine receptor 2A (HTR2A) small molecule agonists, cell-based qHTS assay (AID 1963587); conditions: HTR2A-CHO cells, calcium flux fluorescence, agonist mode; series mostly up to 76.8 µM; further: nearly all actives have a fitted effect of over 30% in size
Outline: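 Kinetic calcium-flux fluorescence (2 min, 1 sec intervals) after compound addition in agonist mode. HTR2A-CHO cells were cultured 18 h, then dye-loaded 1 h at 37 C.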

[9] = target: Muscarinic acetylcholine receptor M1 (Homo sapiens) (UniProt P11229); experiment: Cholinergic receptor muscarinic 1 (CHRM1) small molecule agonists, cell-based qHTS assay (AID 1963589); conditions: CHRM1-CHO cells, agonist mode, calcium flux fluorescence; series mostly up to 76.8 µM; further: nearly all actives have a fitted effect of over 35% in size
Outline: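 Agonist-mode qHTS in CHO cells stably carrying human muscarinic M1. Intracellular calcium is tracked by fluorescence every second after compound transfer; each compound runs at 15 concentrations in three independent runs.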

[10] = cAMP Responsive Elements (CRE) small molecule agonists, cell-based qHTS assay (AID 1963590); conditions: CRE-bla HEK293T, beta-lactamase FRET ratio, 3 h; series mostly up to 92.4 µM
Outline: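 Agonist mode qHTS in CRE-bla HEK 293T cells: compounds dosed from DMSO for 3 h at 37 C/5% CO2, followed by LiveBLAzer B/G FRET substrate for 2 h at room temperature.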

[11] = cAMP Responsive Elements (CRE) small molecule antagonists, cell-based qHTS assay (AID 1963591; active means well fitted inhibition curve with a large enough effect in the signal ratio in the repeat runs, not every such curve was filed as active; the % refers to the signal ratio); conditions: CRE-bla HEK293T, beta-lactamase FRET ratio; series mostly up to 92.4 µM
Outline: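 Antagonist mode: test compounds are co-incubated with the adenylyl cyclase activator NKH477 (0.25 uM final) on CRE-bla HEK293T cells for 3 h at 37 °C, followed by LiveBLAzer substrate loading.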

[12] = target: Beta-2 adrenergic receptor (Homo sapiens) (UniProt P07550); experiment: Adrenergic beta2 receptor (ADRB2) small molecule antagonists, cell-based qHTS assay (AID 1963592); conditions: CHO-ADRB2 cells, isoproterenol-stimulated cAMP HTRF ratio, 0.5 h; series mostly up to 92.4 µM; further: nearly all actives have a fitted effect of over 50% in size
Outline: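 Cells (CHO, stable ADRB2 overexpression) incubated 18-20hr at 37C; compounds added from DMSO; agonist mix (1nM isoproterenol, 100uM IBMX, 25uM Ro-20-1724) added; 0.5hr RT; d2-cAMP and anti-cAMP-cryptate added; 1hr RT; 665/615 nm read.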

[13] = target: D(2) dopamine receptor (Homo sapiens) (UniProt P14416); experiment: Dopamine D2 receptor (DRD2) small molecule agonists, cell-based qHTS assay (AID 1963594); conditions: HEK293-DRD2 cAMP HTRF, agonist mode, 30 min; series mostly up to 92.4 µM; further: nearly all actives have a fitted effect of over 35% in size
Outline: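 cAMP accumulation in DRD2-HEK293 cells measured by HTRF after 1 h detection; compounds added 10 min before NKH477 (200nM […]) forskolin-analogue stimulation, 30 min at room temperature, with Ro20-1724 present at 0.1 mM final.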

[14] = target: D(2) dopamine receptor (Homo sapiens) (UniProt P14416); experiment: Dopamine D2 receptor (DRD2) small molecule antagonists, cell-based qHTS assay (AID 1963595; active means well fitted inhibition curve with a large enough effect in the signal ratio in the repeat runs, with a control signal flat; the % refers to the signal ratio); conditions: HEK293-DRD2 cAMP HTRF antagonist mode; series mostly up to 92.4 µM
Outline: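 In this cell-based antagonist screen, compounds act for 10 min at room temperature before a 30 min challenge with 12 nM quinpirole and 200 nM NKH477. cAMP is quantified by HTRF competition in DRD2-HEK293 cells containing 0.1 mM Ro20-1724.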

[15] = p53 small molecule agonists, cell-based qHTS assay with rat liver microsomes (AID 1963578); conditions: HCT-116 p53RE-bla, beta-lactamase ratio, 16 h; series mostly up to 66 µM
Outline: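 Quantitative HTS of the Tox21 10K library: p53RE-bla cells, rat liver microsomes plus NADPH at 0.5 mg/mL final each, 16 h at 37 C, beta-lactamase fluorescence detection.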

[16] = p53 small molecule agonists, cell-based qHTS assay (AID 1963582; active means well fitted activation curve with a large enough effect in the signal ratio in the repeat runs, not every such curve was filed as active; the % refers to the signal ratio); conditions: HCT-116 p53RE-bla reporter, beta-lactamase FRET ratio, 16 h; series mostly up to 66 µM
Outline: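 Quantitative HTS in p53RE-bla cells: after a 5 h settling period, compounds delivered in DMSO were left on cells for 16 h at 37 C, and reporter induction was measured as fluorescence following 2 h substrate loading.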

[17] = target: 5-hydroxytryptamine receptor 2A (Homo sapiens) (UniProt P28223); experiment: 5-hydroxytryptamine receptor 2A (HTR2A) small molecule antagonists, cell-based qHTS assay (AID 1963586); conditions: HTR2A-CHO cells, DOI-induced calcium flux, fluorescence; series mostly up to 61.5 µM; further: nearly all actives have a fitted effect of over 45% in size
Outline: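 Antagonist-mode intracellular calcium assay: DOI (4 nM) added after 5 min compound pre-incubation at room temperature to dye-loaded HTR2A-CHO cells. Fluorescence followed for 3 min, sampled every second.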

[18] = target: Muscarinic acetylcholine receptor M1 (Homo sapiens) (UniProt P11229); experiment: Cholinergic receptor muscarinic 1 (CHRM1) small molecule antagonists, cell-based qHTS assay (AID 1963588); conditions: CHRM1-CHO antagonist mode, calcium flux fluorescence; series mostly up to 61.5 µM; further: nearly all actives have a fitted effect of over 40% in size
Outline: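 CHRM1-CHO calcium-flux assay, antagonist mode. Cells were seeded 18 h, dye-loaded 1 h at 37 C and given compound for 5 min at RT, then acetylcholine was added at 50nM. FDSS fluorescence was read 3 min; 15 concentrations, three runs.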

[19] = target: Beta-2 adrenergic receptor (Homo sapiens) (UniProt P07550); experiment: Adrenergic beta2 receptor (ADRB2) small molecule agonists, cell-based qHTS assay (AID 1963593); conditions: CHO-ADRB2 cells, cAMP HTRF, 30 min; series mostly up to 92.4 µM;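 further: CHO cells stably overexpressing human ADRB2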
Outline: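 CHO cells stably over-expressing ADRB2 were plated overnight at 37C, then dosed with compounds plus a stimulation mix containing 100uM IBMX and 25uM Ro-20-1724 for 0.5hr at room temperature. cAMP was measured by HTRF competition, 1hr.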

[20] = p53 small molecule agonists, cell-based qHTS assay with human liver microsomes (AID 1963577); conditions: HCT-116 p53RE-bla with human liver microsomes, ratio, 16 h; series mostly up to 66 µM;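 further: p53 response element beta-lactamase reporter cells with liver microsomes plus NADPH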
Outline: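 HLM-supplemented p53RE-bla reporter assay: 16 h compound exposure at 37 C, microsomes and NADPH each 0.5 mg/mL final, read by fluorescence intensity.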

Measured: Potency

Sequence of Beta-2 adrenergic receptor (Homo sapiens) (P07550 whole entry, looked up): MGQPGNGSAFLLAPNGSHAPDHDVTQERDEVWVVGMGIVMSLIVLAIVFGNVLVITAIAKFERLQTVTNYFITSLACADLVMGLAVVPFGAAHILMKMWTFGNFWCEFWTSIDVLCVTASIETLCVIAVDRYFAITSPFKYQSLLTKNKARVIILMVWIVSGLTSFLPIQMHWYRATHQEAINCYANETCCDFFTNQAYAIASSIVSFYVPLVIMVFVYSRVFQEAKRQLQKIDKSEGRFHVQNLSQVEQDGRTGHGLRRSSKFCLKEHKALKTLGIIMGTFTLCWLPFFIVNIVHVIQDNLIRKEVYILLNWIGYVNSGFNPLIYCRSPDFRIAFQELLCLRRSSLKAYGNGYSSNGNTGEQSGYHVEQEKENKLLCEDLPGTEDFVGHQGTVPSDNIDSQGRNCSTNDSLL
Sequence of 5-hydroxytryptamine receptor 2A (Homo sapiens) (P28223 whole entry, looked up): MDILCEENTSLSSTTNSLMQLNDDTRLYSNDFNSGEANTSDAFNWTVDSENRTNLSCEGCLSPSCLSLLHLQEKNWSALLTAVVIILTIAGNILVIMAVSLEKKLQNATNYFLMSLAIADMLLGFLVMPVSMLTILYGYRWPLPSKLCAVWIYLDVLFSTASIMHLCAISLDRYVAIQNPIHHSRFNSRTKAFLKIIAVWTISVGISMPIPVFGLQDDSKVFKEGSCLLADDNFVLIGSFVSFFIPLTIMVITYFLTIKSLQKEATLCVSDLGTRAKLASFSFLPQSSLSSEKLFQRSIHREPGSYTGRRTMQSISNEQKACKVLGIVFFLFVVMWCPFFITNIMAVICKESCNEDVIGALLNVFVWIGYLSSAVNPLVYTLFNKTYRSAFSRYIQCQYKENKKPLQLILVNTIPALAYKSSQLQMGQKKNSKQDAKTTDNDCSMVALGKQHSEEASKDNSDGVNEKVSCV
Sequence of Gonadotropin-releasing hormone receptor (Homo sapiens) (P30968 whole entry, looked up): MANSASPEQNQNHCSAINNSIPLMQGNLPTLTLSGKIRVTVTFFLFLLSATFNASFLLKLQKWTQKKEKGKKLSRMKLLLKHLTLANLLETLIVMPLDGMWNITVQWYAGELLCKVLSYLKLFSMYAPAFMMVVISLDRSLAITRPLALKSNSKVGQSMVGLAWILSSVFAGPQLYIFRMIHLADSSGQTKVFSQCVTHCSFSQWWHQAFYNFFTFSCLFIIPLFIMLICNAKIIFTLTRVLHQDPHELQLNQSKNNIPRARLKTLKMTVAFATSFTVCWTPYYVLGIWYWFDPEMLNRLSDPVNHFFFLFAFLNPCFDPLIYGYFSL
Sequence of KiSS-1 receptor (Homo sapiens) (Q969F8 whole entry, looked up): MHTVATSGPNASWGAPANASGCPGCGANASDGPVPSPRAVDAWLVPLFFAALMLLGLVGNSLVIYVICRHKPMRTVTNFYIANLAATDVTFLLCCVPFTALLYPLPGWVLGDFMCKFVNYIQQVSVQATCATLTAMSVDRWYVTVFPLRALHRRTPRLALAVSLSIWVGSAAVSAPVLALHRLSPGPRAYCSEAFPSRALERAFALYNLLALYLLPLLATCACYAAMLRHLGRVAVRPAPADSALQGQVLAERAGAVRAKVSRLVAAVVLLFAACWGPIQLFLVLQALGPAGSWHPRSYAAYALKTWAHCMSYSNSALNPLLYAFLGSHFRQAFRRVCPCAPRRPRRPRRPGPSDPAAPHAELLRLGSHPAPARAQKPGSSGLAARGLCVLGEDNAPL
Sequence of Muscarinic acetylcholine receptor M1 (Homo sapiens) (P11229 whole entry, looked up): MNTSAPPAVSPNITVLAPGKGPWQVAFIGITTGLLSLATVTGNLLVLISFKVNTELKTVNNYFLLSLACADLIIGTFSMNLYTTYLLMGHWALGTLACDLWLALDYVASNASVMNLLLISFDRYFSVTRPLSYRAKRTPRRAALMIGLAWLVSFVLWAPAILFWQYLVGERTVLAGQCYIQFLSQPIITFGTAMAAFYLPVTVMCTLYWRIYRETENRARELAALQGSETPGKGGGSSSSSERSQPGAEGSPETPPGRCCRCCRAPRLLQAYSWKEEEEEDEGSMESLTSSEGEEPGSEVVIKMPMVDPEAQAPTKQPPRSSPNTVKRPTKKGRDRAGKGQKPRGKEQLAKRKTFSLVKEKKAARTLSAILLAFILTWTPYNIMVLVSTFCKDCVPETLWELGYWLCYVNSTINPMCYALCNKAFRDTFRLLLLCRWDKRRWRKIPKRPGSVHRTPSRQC
Sequence of D(2) dopamine receptor (Homo sapiens) (P14416 whole entry, looked up): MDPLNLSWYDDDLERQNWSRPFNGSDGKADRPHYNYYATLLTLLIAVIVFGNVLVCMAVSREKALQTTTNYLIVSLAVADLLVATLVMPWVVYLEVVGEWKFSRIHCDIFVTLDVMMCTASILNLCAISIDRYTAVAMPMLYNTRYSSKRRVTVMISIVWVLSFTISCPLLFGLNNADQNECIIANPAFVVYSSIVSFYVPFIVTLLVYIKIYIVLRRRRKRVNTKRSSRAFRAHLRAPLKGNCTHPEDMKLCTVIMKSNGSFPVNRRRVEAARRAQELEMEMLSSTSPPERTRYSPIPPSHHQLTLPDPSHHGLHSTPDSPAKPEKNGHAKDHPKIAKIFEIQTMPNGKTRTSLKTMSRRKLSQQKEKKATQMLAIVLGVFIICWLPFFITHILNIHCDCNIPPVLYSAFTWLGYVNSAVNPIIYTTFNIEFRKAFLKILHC

O=S(=O)(Oc1ccc(Cl)cc1Cl)c1ccccc1
inactive: [1] | [2] | [3] | [4] | [5] | [6] | [7] | [8] | [9] | [10] | [11] | [12] | [13] | [14]

Cc1cc(O)cc(C)c1Cl
inactive: [1] | [2] | [3] | [4] | [5] | [6] | [7] | [10] | [11] | [13] | [14]

OCCOCCOCCOCCOCCO
inactive: [1] | [2] | [3] | [4] | [15] | [5] | [6] | [7] | [16] | [17] | [8] | [18] | [9] | [10] | [11] | [12] | [19] | [13] | [14]

CC(C=O)Cc1ccc(C(C)(C)C)cc1 (centres undefined)
inactive: [1] | [2] | [3] | [4] | [20] | [5] | [6] | [7] | [17] | [8] | [18] | [9] | [10] | [11] | [12] | [19] | [13] | [14]

CCCCCC/C(C=O)=C\c1ccccc1
inactive: [1] | [2] | [3] | [4] | [5] | [6] | [7] | [17] | [8] | [18] | [9] | [10] | [11] | [12] | [19] | [13] | [14]

CC(COCC(C)OC(=O)c1ccccc1)OC(=O)c1ccccc1 (centres undefined)
inactive: [1] | [2] | [3] | [4] | [5] | [6] | [7] | [17] | [8] | [18] | [9] | [10] | [11] | [12] | [19] | [13] | [14]

Oc1cccc2ccccc12
inactive: [1] | [2] | [3] | [4] | [20] | [15] | [6] | [7] | [16] | [17] | [8] | [18] | [9] | [10] | [11] | [12] | [13] | [14]
